The results in this text go back to the antibiotic and cytotoxicity screens of Wong et al. (2023).

Among all 39,000 compounds or so, about 3,300 (8.5%) were called active. The sample holds actives, similar compounds and a random draw of the others, so the mix is not that of the screen.

This test deals with HepG2. Kind of test: cytotoxicity call (relative viability < 0.9). The note with it: 10 µM.
Turning to `C[C@H]1CN([C@@H](C)CO)C(=O)c2cccc(NC(=O)Nc3ccc(F)cc3)c2O[C@@H]1CN(C)Cc1ccc(Cl)c(Cl)c1`, the cytotoxicity call was “inactive”.

`COc1ccc(NC(=O)Nc2ccc3c(c2)C(=O)N([C@H](C)CO)C[C@H](C)[C@@H](CN(C)Cc2ccc4c(c2)OCO4)OCCCC[C@H](C)O3)cc1`: the cytotoxicity call was “inactive”. With `C[C@H](CO)N1C[C@H](C)[C@H](CN(C)S(=O)(=O)c2ccc(Cl)cc2)OCCCC[C@H](C)Oc2ccc(NS(=O)(=O)c3ccc(Cl)cc3)cc2C1=O`, the cytotoxicity call was “active”. The entry for `CN1C(=O)c2cc(NC(=O)c3ccc(F)cc3)ccc2OC[C@@H]2O[C@H](CC(=O)N3CCOCC3)CC[C@@H]21` is “inactive”; for `C[C@H](CO)N1C[C@H](C)[C@H](CN(C)Cc2ccc(C(F)(F)F)cc2)Oc2ccc(NS(C)(=O)=O)cc2CC1=O` it is “inactive”; for `CCN[C@H]1CCS(=O)(=O)C1` it is “inactive”. The entry for `COc1ccc(CN(C)C[C@@H]2Oc3c(NC(=O)c4ccc(-c5nccs5)cc4)cccc3C(=O)N([C@H](C)CO)C[C@@H]2C)cc1` is “inactive”; for `COc1ccc(CN(C)C[C@@H]2OCCCC[C@@H](C)Oc3ccc(NC(=O)NC(C)C)cc3C(=O)N([C@H](C)CO)C[C@@H]2C)cc1` it is “inactive”. The entry for `CC(C)[C@H](NC=O)C(=O)OC[C@H](O)[C@H](O)[C@H](O)[C@H](O)COC(=O)[C@H](NC=O)C(C)C` is “inactive”; for `C[C@@H]1CN([C@H](C)CO)C(=O)c2cc(NS(=O)(=O)c3ccc(Cl)cc3)ccc2O[C@@H](C)CCCCO[C@H]1CN(C)S(=O)(=O)c1ccc(F)cc1` it is “active”; for `CC(C)NC(=O)Nc1ccc2c(c1)C(=O)N([C@H](C)CO)C[C@@H](C)[C@@H](CN(C)Cc1ccc(C(F)(F)F)cc1)OCCCC[C@H](C)O2` it is “inactive”. For `C[C@@H]1CN([C@@H](C)CO)C(=O)c2cc(C#CCN(C)C)cnc2O[C@H]1CN(C)C(=O)c1ccc2c(c1)OCO2`, the cytotoxicity call was “inactive”. The entry for `O=C(C[C@H]1CC[C@H]2[C@@H](COC[C@@H](O)CN2C(=O)c2ccc3c(c2)OCO3)O1)NC1Cc2ccccc2C1` is “inactive”; for `COCC#Cc1cnc2c(c1)C(=O)N([C@H](C)CO)C[C@H](C)[C@@H](CN(C)S(=O)(=O)c1cccc(OC)c1)O2` it is “inactive”; for `C[C@H]1CCCCO[C@H](CN(C)S(=O)(=O)c2ccc(Cl)cc2)[C@@H](C)CN([C@@H](C)CO)C(=O)c2cc(NC(=O)Cc3ccccc3)ccc2O1` it is “active”.

On to `Cc1c(-c2ccc(C(N)=O)c3[nH]c4cc(C(C)(C)O)ccc4c23)cccc1-n1cnc2ccccc2c1=O`, for which the cytotoxicity call was “active”. In the case of `C[C@H]1CN([C@@H](C)CO)C(=O)c2c(c3ccccc3n2C)-c2ccccc2CO[C@@H]1CN(C)C(=O)Nc1ccccc1C(F)(F)F` it was “inactive”; in that of `C[C@H]1CN([C@@H](C)CO)S(=O)(=O)c2ccc(-c3cccnc3)cc2O[C@H]1CN(C)CC1CCOCC1`, “inactive”; in that of `C[C@@H]1CN([C@@H](C)CO)C(=O)c2cc(NC(=O)CCN3CCOCC3)ccc2O[C@H]1CN(C)C(=O)Nc1ccc(F)cc1`, “inactive”.

On to `C[C@@H]1CN([C@@H](C)CO)S(=O)(=O)c2ccc(C#CC(C)(C)O)cc2O[C@H]1CN(C)Cc1ccncc1`, for which the cytotoxicity call was “inactive”. The entry for `COC1(NC(=O)CSCC#N)C(=O)N2C(C(=O)[O-])=C(CSc3nnnn3C)CSC21.[Na+]` (stereo not drawn) is “inactive”; for `C[C@H](CO)N1C[C@H](C)[C@H](CN(C)S(=O)(=O)c2ccc(Cl)cc2)OCCCC[C@H](C)Oc2ccc(NS(=O)(=O)c3cccs3)cc2C1=O` it is “inactive”.

In the case of `O=C1CN(S(=O)(=O)Cc2ccccc2)C[C@H]2[C@H](c3ccc(C#Cc4ccc(F)cc4)cc3)[C@H](CO)N12`, the cytotoxicity call was “inactive”. `COc1ccc(NC(=O)Nc2ccc3c(c2)C(=O)N([C@H](C)CO)C[C@H](C)[C@H](CN(C)Cc2ccncc2)OCCCC[C@H](C)O3)cc1`: the cytotoxicity call is “inactive”.

For `COC(=O)C1=C(C)NC(C)=C(C(=O)OCCN2CCN(C(c3ccccc3)c3ccccc3)CC2)C1c1cccc([N+](=O)[O-])c1` (stereo not drawn), the cytotoxicity call was “active”. The entry for `CC(=O)OCC(=O)NCCCOc1cccc(CN2CCCCC2)c1.Cl` is “inactive”; for `CC(C)NC(=O)N(C)C[C@H]1Oc2ccc(NC(=O)CCCN(C)C)cc2CC(=O)N([C@@H](C)CO)C[C@@H]1C` it is “inactive”; for `CN(C)S(=O)(=O)N(C)c1ccccc1` it is “inactive”. The entry for `C[C@@H]1CCCCO[C@@H](CN(C)Cc2ccc(C(F)(F)F)cc2)[C@H](C)CN([C@H](C)CO)C(=O)c2cc(NC(=O)NC3CCCCC3)ccc2O1` is “active”.

Take `COc1ccc(NC(=O)Nc2ccc3c(c2)C(=O)N([C@H](C)CO)C[C@H](C)[C@@H](CN(C)S(=O)(=O)c2ccc(C)cc2)OCCCC[C@H](C)O3)cc1`: the cytotoxicity call is “inactive”. Take `C[C@@H]1CN([C@H](C)CO)C(=O)c2cccc(NC(=O)Nc3ccccc3)c2O[C@@H]1CN(C)Cc1ccc(C(=O)Nc2ccccc2N)cc1`: the cytotoxicity call is “inactive”. In the case of `Cc1ccc(S(=O)(=O)N(C)C[C@H]2Oc3ccc(NC(=O)Nc4ccc(C(F)(F)F)cc4)cc3C(=O)N([C@H](C)CO)C[C@@H]2C)cc1` it was “inactive”.

Consider `C[C@@H]1CN([C@@H](C)CO)C(=O)c2cc(NS(=O)(=O)c3ccc(Cl)cc3)ccc2O[C@@H](C)CCCCO[C@H]1CN(C)Cc1ccc2c(c1)OCO2`, for which the cytotoxicity call was “active”.

For the compound `C[C@@H]1CCCCO[C@@H](CN(C)C(=O)Nc2cccc3ccccc23)[C@@H](C)CN([C@H](C)CO)C(=O)c2cc(NC(=O)CCC(F)(F)F)ccc2O1`, the cytotoxicity call is “inactive”. The entry for `CC1CC2C3CCC4=CC(=O)C=CC4(C)C3(Cl)C(O)CC2(C)C1(OC(=O)c1ccco1)C(=O)CCl` (stereo not drawn) is “active”; for `C[C@H]1CN([C@@H](C)CO)C(=O)c2cc(NS(=O)(=O)c3cn(C)cn3)ccc2O[C@H]1CN(C)C(=O)Nc1ccc(F)cc1` it is “inactive”.

As to `Cn1ncc2c(NN3C(=O)CCC3=O)ncnc21`, the cytotoxicity call is “inactive”.

With `Cc1noc(C)c1NC(=O)Nc1ccc2c(c1)CC(=O)N([C@@H](C)CO)C[C@@H](C)[C@@H](CN(C)Cc1ccc(-c3ccccc3)cc1)O2`, the cytotoxicity call is “active”. Take `CN1CCN(C(=O)C[C@@H]2CC[C@H]3[C@@H](COC[C@@H](O)CN3Cc3ccc(Oc4ccccc4)cc3)O2)CC1`: the cytotoxicity call is “inactive”.

On to `C[C@H]1CN([C@@H](C)CO)C(=O)c2cc(-c3ccc(F)cc3)cnc2O[C@H]1CN(C)C(=O)Cc1ccccn1`, for which the cytotoxicity call was “inactive”.

In the case of `C[C@@H]1CN([C@@H](C)CO)C(=O)c2cc(NS(=O)(=O)c3cccs3)ccc2O[C@@H](C)CCCCO[C@@H]1CN(C)C(=O)c1ccccc1`, the cytotoxicity call is “inactive”. The entry for `C[C@@H]1CCCCO[C@@H](CN(C)S(=O)(=O)c2ccc(F)cc2)[C@H](C)CN([C@@H](C)CO)C(=O)c2cc(NC(=O)Nc3ccc(C(F)(F)F)cc3)ccc2O1` is “inactive”; for `CCC(C)C1NC(=O)C(CCNCS(=O)(=O)[O-])NC(=O)C(NC(=O)C(CCNCS(=O)(=O)[O-])NC(=O)C(NC(=O)C(CCNCS(=O)(=O)[O-])NC(=O)CCCCC(C)C)C(C)O)CCNC(=O)C(C(C)O)NC(=O)C(CCNCS(=O)(=O)[O-])NC(=O)C(CCNCS(=O)(=O)[O-])NC(=O)C(C(C)CC)NC1=O.[Na+].[Na+].[Na+].[Na+].[Na+]` (stereo not drawn) it is “active”.
